In the library only some 12% were active in any assay of this set; here they are far more common.
Sfp inh = qHTS Assay for Inhibitors of Bacillus subtilis Sfp phosphopantetheinyl transferase (PPTase). 4'-phosphopantetheinyl transferase ffp (Bacillus subtilis), Q9F4F7. Biochemical Sfp PPTase activity, qHTS. Potency, µM, without a hit: largest response in the series, negative = inhibition, actives largely listed as inhibitors. hit rate 3.5% among 310,000. AID 1490, 2009;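 further: the enzyme is Sfp with the accession as filed and its product quenches rhodamine fluorescence; 0% = enzyme reaction without inhibitor and -100% = no enzyme wells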
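After 15 min at room temperature with compound, 15 nM Sfp received 5 uM rhodamine-CoA plus 12.5 uM BHQ-2-ybbR (50 mM Hepes pH 7.6, 10 mM MgCl2). Rate came from the fluorescence difference over 30 min, ex 525/em 598 nm.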
PLK1 PBD inh = qHTS for Inhibitors of PLK1-PDB (polo-like kinase 1 - polo-box domain): Primary Screen; Serine/threonine-protein kinase PLK1 (Homo sapiens), P53350; Plk1 PBD binding of FITC phosphopeptide, fluorescence polarization; Potency, µM, inactives show max response, negative = inhibition, hits mostly inhibitors; hit rate 2.8% among 360,000; further: series mostly up to about 57 µM; nearly all actives have a fitted effect of over 65% in size
Target sequence (P53350 whole entry, looked up, the tested form may be a part): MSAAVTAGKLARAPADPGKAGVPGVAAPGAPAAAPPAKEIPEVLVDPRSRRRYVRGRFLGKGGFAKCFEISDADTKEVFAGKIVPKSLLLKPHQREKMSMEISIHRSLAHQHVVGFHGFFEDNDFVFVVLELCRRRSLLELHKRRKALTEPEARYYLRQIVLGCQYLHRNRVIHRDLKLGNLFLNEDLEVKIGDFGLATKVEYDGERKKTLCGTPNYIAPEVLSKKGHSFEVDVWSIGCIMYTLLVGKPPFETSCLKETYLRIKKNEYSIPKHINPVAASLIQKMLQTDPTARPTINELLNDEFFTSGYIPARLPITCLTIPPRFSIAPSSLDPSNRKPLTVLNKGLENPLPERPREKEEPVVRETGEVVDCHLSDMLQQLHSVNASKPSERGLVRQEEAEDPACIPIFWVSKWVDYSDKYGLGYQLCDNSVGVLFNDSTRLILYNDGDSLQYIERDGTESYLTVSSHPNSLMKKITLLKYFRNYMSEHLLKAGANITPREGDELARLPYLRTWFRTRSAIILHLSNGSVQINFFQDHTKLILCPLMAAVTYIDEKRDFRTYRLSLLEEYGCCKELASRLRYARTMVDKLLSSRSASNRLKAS
RORgamma inh = qHTS for inhibitors of ROR gamma transcriptional activity; Nuclear receptor ROR-gamma (Mus musculus), P51450; Drosophila S2 Gal4-RORgamma UAS-luciferase reporter, 20 h; Potency, µM (series often up to 53.6 µM), for the others: top-dose activity change, negative = inhibition, actives largely listed as inhibitors; hit rate 5.4% among 310,000; further: nearly all actives have a fitted effect of over 60% in size
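In this cell-based reporter format, copper sulfate (700 uM final) drives Gal4–ROR gamma fusion expression from a metallothionein promoter in Drosophila Schneider cells; compounds preincubated 1 hr, reporter read after 20 hr at ambient temperature.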
VP16 counter = VP16 counterscreen qHTS for inhibitors of ROR gamma transcriptional activity; Drosophila S2 Gal4-VP16 UAS-luciferase, luminescence, 20 h; Potency, µM (top dose mostly 53.6 µM), without a hit: at the highest dose activity, negative = inhibition, actives largely listed as inhibitors; hit rate 3.5% among 310,000;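 further: Gal4-VP16 expression switched on by copper sulfate through the metallothionein promoter; nearly all actives have a fitted effect of over 50% in size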
ALDH1A1 block = qHTS Assay for Inhibitors of Aldehyde Dehydrogenase 1 (ALDH1A1); Potency, µM (series often up to 75.3 µM), for inactives: at the top dose activity, negative = inhibition, actives largely listed as inhibitors; hit rate 7.3% among 220,000; Purified ALDH1A1, NADH fluorescence, propionaldehyde substrate; AID 1030, 2008; Aldehyde dehydrogenase 1A1 (Homo sapiens), P00352; active means well fitted inhibition curve with a large enough effect, not every such curve was filed as active; inconclusive means small, poorly fitted or top-dose-only effect, or another doubt; inactive means no such curve, though single readings can be large or run the other way;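 further: plate controls were no enzyme wells and a reference inhibitor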
The depositor's hits bear a star; [ ] = dose if it differs, or a comment. Unless noted, the call rests on the fitted dose curve; in most records, active means well fitted curve in the direction sought with a large enough effect; inconclusive means small, poorly fitted or top-dose-only effect, or another doubt; inactive means no such curve, though single readings can be large; an effect the other way counts as inactive or inconclusive. Unless noted, on the % scale 0 is the no-effect control and ±100 the full control effect; potency means the concentration at half of the fitted maximal effect.

What do the screens show for `Cc1ccc(-c2nc(CS(=O)CC(=O)NC3CCCCC3)c(C)o2)cc1` (stereo not drawn)?
Sfp inh: 2.6%; PLK1 PBD inh: -15.7%; RORgamma inh: -41.0%; VP16 counter: -1.1%

What do the screens show for `Cc1ccc(S(=O)(=O)N(C)c2ccc(C(=O)NCC(c3ccccc3)N3CCCC3)cc2)cc1` (stereo not drawn)?
PLK1 PBD inh: 6.6%

What do the screens show for `COC(=O)c1cc2ccc(OC)c(OC)c2c(=O)s1`?
Sfp inh: 18.9%; PLK1 PBD inh: -2.6%; RORgamma inh: inconclusive; VP16 counter: -7.9%; ALDH1A1 block: 2.4%

What do the screens show for `CCCc1cc(=O)[nH]c(SCc2cc(=O)oc3cc(C)c(C(C)C)cc23)n1`?
Sfp inh: 6.5%; PLK1 PBD inh: -28.3%; RORgamma inh: 1.3%; VP16 counter: -6.1%; ALDH1A1 block: inconclusive

Results for Cc1ccc(C(C)C)c(OCC(O)CN2CCc3ccccc3C2)c1 (stereo not drawn) ?
Sfp inh: -12.4%; PLK1 PBD inh: -8.1%; RORgamma inh: -6.3%; VP16 counter: 22.4µM*

How did Cc1noc(C)c1C(=O)N(C)C[C@@H]1OCc2ccccc2-c2c(n(C)c3ccccc23)C(=O)N([C@H](C)CO)C[C@H]1C do in these assays?
PLK1 PBD inh: -2.7%

How did O=C(O)CN(CC(=O)O)Cc1cc2c(-c3ccccc3C(=O)O)c3cc(CN(CC(=O)O)CC(=O)O)c(=O)cc-3oc2cc1O do in these assays?
Sfp inh: 56.2µM*; RORgamma inh: -8.6%; VP16 counter: -7.3%; ALDH1A1 block: -11.1%

How did COc1cccc(/C=N/NC(=O)c2ccoc2C)c1O do in these assays?
Sfp inh: 10.2%; PLK1 PBD inh: -4.4%; RORgamma inh: 0.0631µM*; VP16 counter: 0.501µM*

How did O=C(N/N=C/c1ccc(-c2cccc(C(F)(F)F)c2)o1)c1ccccc1O do in these assays?
Sfp inh: -19.5%; PLK1 PBD inh: -11.8%; RORgamma inh: 0.282µM*; VP16 counter: 0.562µM*; ALDH1A1 block: 5.2%

What do the screens show for `Nc1nonc1-n1nnc(C(=O)N/N=C/c2ccccc2Cl)c1CSc1ccccc1`?
Sfp inh: -10.7%; PLK1 PBD inh: -11.4%; RORgamma inh: 35.6%; VP16 counter: -6.9%

How did Cc1ccc(S(=O)(=O)CCc2ccccn2)cc1 do in these assays?
Sfp inh: -3.2%; PLK1 PBD inh: -0.7%; RORgamma inh: 6.1%; VP16 counter: -2.0%; ALDH1A1 block: 7.2%

What do the screens show for `CC(C)C(=O)NC(=S)Nc1ccccc1N1CCN(C(=O)c2ccc(Cl)cc2)CC1`?
Sfp inh: 13.5%; PLK1 PBD inh: -7.0%; RORgamma inh: 5.62µM*; VP16 counter: 5.01µM*; ALDH1A1 block: -6.8%

Results for O=C(NNS(=O)(=O)c1ccccc1)c1cccc(F)c1 ?
Sfp inh: 35.5µM*; PLK1 PBD inh: -8.3%; RORgamma inh: -15.9%; VP16 counter: -28.7%

How did CCOc1ccc(CC(=O)NNC(=S)NC)cc1 do in these assays?
Sfp inh: 4.5%; PLK1 PBD inh: 4.9%; RORgamma inh: -37.4%; VP16 counter: -0.8%

Results for O=C(CN1C(=O)C2C3C=CC(C3)C2C1=O)NCCc1ccccc1 (stereo not drawn) ?
Sfp inh: 4.9%; PLK1 PBD inh: 2.99µM*; RORgamma inh: -18.5%; VP16 counter: -0.6%; ALDH1A1 block: inconclusive

How did CCCn1cc(S(=O)(=O)c2ccc(Cl)cc2)c(=O)c2cc(OC)ccc21 do in these assays?
Sfp inh: 4.8%; PLK1 PBD inh: 2.99µM*; RORgamma inh: 21.5%; VP16 counter: 4.5%

What do the screens show for `COc1cc(/C=N/NC(N)=O)ccc1OC(=O)c1ccc(C)cc1`?
Sfp inh: 17.4%; RORgamma inh: -11.3%; VP16 counter: 0.2%; ALDH1A1 block: 10.8%

What do the screens show for `COc1cccc([C@@H]2Oc3ccc(Br)cc3C(=O)[C@H]2OC(=O)Nc2ccc(OC(F)F)cc2)c1`?
Sfp inh: -10.8%; RORgamma inh: inconclusive; VP16 counter: -6.2%; ALDH1A1 block: 10.1%

How did CC(C)(C)OC(=O)N1CCC[C@H]1C(=O)NCc1ccc(Cl)cc1Cl do in these assays?
Sfp inh: 14.9%; PLK1 PBD inh: 26.7µM*; RORgamma inh: 18.2%; VP16 counter: -6.3%; ALDH1A1 block: inconclusive

Results for Cc1cccc(S(=O)(=O)Nc2ccc(-n3c(C)nc4ccccc4c3=O)cc2)c1 ?
PLK1 PBD inh: -2.9%

What do the screens show for `O=C(O)/C=C\c1cccc(-n2nnnc2SCc2ccccc2F)c1`?
Sfp inh: 9.4%; PLK1 PBD inh: -4.5%; RORgamma inh: 44.2%; VP16 counter: 16.2%

What do the screens show for `COc1ccc(-c2cc(NCc3ccccn3)n3ncnc3n2)cc1`?
Sfp inh: -18.6%; PLK1 PBD inh: -18.1%; RORgamma inh: 2.82µM*; VP16 counter: inconclusive; ALDH1A1 block: inconclusive

What do the screens show for `CCn1c(-c2ccc([N+](=O)[O-])cc2)n[nH]c1=S`?
Sfp inh: 4.2%; PLK1 PBD inh: -10.9%; RORgamma inh: 11.2µM*; VP16 counter: -24.1%; ALDH1A1 block: -5.4%

How did O=[N+]([O-])c1cc2c(c(CSc3nnnn3-c3ccc(O)cc3)c1)OCOC2 do in these assays?
Sfp inh: -5.8%; PLK1 PBD inh: -3.8%; RORgamma inh: inconclusive; VP16 counter: -14.0%; ALDH1A1 block: -9.1%

What do the screens show for `COCCNC(=O)C1(C)CCN(C(=O)c2ccc3ccccc3n2)C1` (stereo not drawn)?
PLK1 PBD inh: -3.3%

What do the screens show for `COc1cccc(NC(=S)NNC(=O)c2ccccc2OC(F)F)c1`?
Sfp inh: 17.5%; PLK1 PBD inh: -21.6%; RORgamma inh: inconclusive; VP16 counter: -8.4%; ALDH1A1 block: 25.1µM*

Results for Cc1cccc(C)c1NC(=O)c1cc(S(=O)(=O)N2CCC3(CC2)OCCO3)ccc1F ?
PLK1 PBD inh: 2.8%

Results for COc1ccc(OC)c(C=C2CCc3ccccc3C2=O)c1 ?
PLK1 PBD inh: -9.9%

Results for Fc1cccc(F)c1-n1c(CN2CCCC2)csc1=S ?
Sfp inh: 12.3%; PLK1 PBD inh: -16.3%; RORgamma inh: -5.8%; VP16 counter: -15.1%; ALDH1A1 block: 22.4µM*

How did CC(=O)Nc1ccc(-c2ccnc3c2CC(C(=O)Nc2cccc(C(C)=O)c2)O3)cc1 (stereo not drawn) do in these assays?
PLK1 PBD inh: -6.7%

Compound activity deposited in PubChem by National Center for Advancing Translational Sciences (NCATS).
